Source: PubChem BioAssay (NCI)
About 83,000 compounds went through this panel and 20% of them were active in at least one assay; those are over-represented in the sample as a whole.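 48-hour exposure, single concentration, 96-well plates; percent growth endpoint where 0 means no net growth. Active: below 10.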 Unmarked numbers belong to inactive results. Active and inactive are the calls of the source.

Tested on: KM12 colon
Assay: NCI-60 one-dose screen, 48 h (100 = growth as untreated, 0 = no growth, -100 = all killed)
Settings: 10 µM unless noted

Q: For `O=C1Cc2c([nH]c3ccc([N+](=O)[O-])cc23)-c2ccccc2N1`, which growth is on record?
A: 4.23% (active)

Q: With `Cc1ccccc1CNc1ncnc2[nH]ncc12` as the compound, how does the growth read?
A: 112%

Q: For `COc1ccc(OC)c(Nc2nc(-c3c(C)nc4sccn34)cs2)c1`, which growth is on record?
A: 69.2%

Q: How did the growth turn out when `COc1cc2c(cc1OC)C(=O)OC2` was run?
A: 113%

Q: `CN=C1C=C/C(=N/N=c2/ccn(O)cc2C)C=C1C` was tested. Which growth did it give?
A: 109%

Q: How did the growth turn out when `Cc1nc2ccc(Nc3nc(N4CCOCC4)nc(N4CCN(C)CC4)n3)cc2n1Cc1ccccc1` was run?
A: 93.2%

Q: Which growth does the source give for `CC(C)=CCC[C@H](C)c1ccc(C)c2c1OCN(CCO)C2` here?
A: 103%

Q: With `COc1ccc(NC(=O)c2ccc(C(F)(F)F)nc2Nc2ccc(Cl)cc2C)cc1Cl` as the compound, how does the growth read?
A: 24.3%

Q: How did the growth turn out when `O=C(NCCNC(=O)c1cc(S(=O)(=O)NCCc2ccccc2)c(O)c(O)c1O)c1cc(S(=O)(=O)NCCc2ccccc2)c(O)c(O)c1O` was run?
A: 34.1%

Q: How did the growth turn out when `Cc1ccc(NC(=O)Cn2nncc2CN2C(=O)CSC2=O)cc1C` was run?
A: 105%

Q: How did the growth turn out when `Brc1ccccc1Cn1c(-c2cncs2)nc2ccccc21` was run?
A: 76.7%

Q: With `COc1cccc(Cn2c(-c3nonc3NC(C)=O)nc3ccccc32)c1` as the compound, how does the growth read?
A: 30.4%

Q: How did the growth turn out when `CN1CCN(Cc2ccc(NC(=O)c3cccc(C#Cc4cnc(N)c5ncccc45)c3F)cc2C(F)(F)F)CC1` was run?
A: 1.2% (active)

Q: `O=C(Oc1c(Cl)c(Cl)c(Cl)c(Cl)c1Cl)C1CCCN1C(=O)OCc1ccccc1` (stereo not given) was tested. Which growth did it give?
A: 23.6%

Q: Which growth does the source give for `Clc1ccc(Nc2ncnc3c2sc2ncccc23)cc1` here?
A: 56.2%
